Data as given in PubChem BioAssay AID652105 (National Center for Advancing Translational Sciences (NCATS), 2013).
Screen size: about 330,000 compounds; about 4,100 (1.2%) were called active. Roughly 2% stayed inconclusive and do not appear here. The sample holds actives, similar compounds and a random draw of the others, so the mix is not that of the screen. How the source made its calls: active means max response of -50% or lower; inconclusive means between -30% and -50%; inactive means -30% or higher.

Biological target: Phosphatidylinositol 5-phosphate 4-kinase type-2 alpha (Homo sapiens) (UniProt P48426)
Sequence (P48426 whole entry, looked up): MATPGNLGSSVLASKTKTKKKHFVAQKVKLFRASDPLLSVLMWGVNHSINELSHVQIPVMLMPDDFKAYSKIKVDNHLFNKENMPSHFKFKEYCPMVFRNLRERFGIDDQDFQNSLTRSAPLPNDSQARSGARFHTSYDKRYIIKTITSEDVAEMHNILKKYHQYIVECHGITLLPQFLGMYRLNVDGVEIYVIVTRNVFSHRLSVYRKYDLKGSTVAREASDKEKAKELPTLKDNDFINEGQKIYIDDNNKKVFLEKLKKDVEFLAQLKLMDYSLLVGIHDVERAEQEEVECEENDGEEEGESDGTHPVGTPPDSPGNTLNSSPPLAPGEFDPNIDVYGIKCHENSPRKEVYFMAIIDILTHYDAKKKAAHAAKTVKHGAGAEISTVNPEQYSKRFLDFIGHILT
Assay: qHTS for Inhibitors of phosphatidylinositol 5-phosphate 4-kinase (PI5P4K); further: value at the top dose of about 77 µM
Settings: PI5P4Kalpha enzyme, ADP-Glo luminescence, 60 min; active compounds read low
From the text: In addition to finding PI5P, we discovered the type II phosphatidylinositol 5-phosphate 4-kinase (PI5P4K) family (alpha, beta, gamma isoforms) that catalyze the conversion of PI5P to PI(4,5)P2. Alternatively, PI(4,5)P2 can also be synthesized through phosphatidylinositol-4-phosphate (PI4P) by the type I phosphatidylinositol 4-phosphate 5-kinases (PI4P5K). These PI5P4K enzymes therefore represent one way by which cells can regulate endogenous PI5P levels and play important roles in insulin signaling and in stress responses.
This proposal aims to identify and optimize specific modulators of human PI5P4K, phosphatidylinositol-5-phosphate 4-kinase (Type II PIPK), a family of kinases that regulate AKT signaling and tumor cell growth. In this project we aim to identify inhibitors of human PI5P4K using a quantitative high-throughput screening approach against the MLSMR containing ~400,000 small molecules.
NIH Chemical Genomics Center [NCGC]
NIH Molecular Libraries Probe Centers Network [MLPCN]
Assay Submitter (PI): Atsuo Sasaki, Beth Israel Deaconess Medical Center
2 microL of PI5P4Kalpha/substrate buffer (columns 1-2, 5-48) are dispensed into Greiner white solid bottom 1536-well assay plates; column 3 receives only PI5P4Kalpha buffer as 0x substrate controls; column 4 receives only substrate buffer as 0x PI5P4Kalpha controls. Final assay buffer consists of 0.038 M HEPES pH 7.4, 0.28 mM EGTA, 0.1% CHAPS, and 5% DMSO (final concentration). Compounds are then transferred via Kalypsys pin tool equipped with 1536-pin array (10 nL slotted pins, V&P Scientific, San Diego, CA). Following addition of compound, 1 microL of ATP (5 microM final concentration, all columns) is added to initiate the reaction. ATP is diluted in an assay buffer consisting of 0.02 M HEPES pH 7.4, 60 mM MgCl2, 15 microM ATP, and 0.1% CHAPS. The plates are then incubated at room temperature for 60 minutes. ADP-Glo reagent 1 is added (2 microL) and plates incubated for 45 minutes, before ADP-Glo reagent 2 (4 microL) is added and plates incubated for 30 minutes. They are then transferred to a ViewLux high-throughput CCD imager (PerkinElmer) wherein single end-point measurements of luminescence are acquired using a clear filter.
On the % scale 0 is the no-effect control and ±100 the full control effect.

| Structure (SMILES) | max response |
| --- | --- |
| COc1cccc2c(C)c(C(=O)O)[nH]c12 | -63.9% (active) |
| O=c1[nH]c(/C=C/c2cccc(Br)c2)nc2ccccc12 | -0.363% (inactive) |
| CC(C)NC(=O)N1Cc2cc(C(=O)NCC(F)(F)F)nc(-c3cccc(-c4cc5ccccc5o4)c3)c2[C@@H]1CCO | 10.9% (inactive) |
| CCCNC(=O)C1(C)CCN(Cc2csc(-c3ccc(Cl)cc3)n2)C1 (stereo not drawn) | -11.7% (inactive) |
| CC(C)(C)CC(=O)Nc1nc(C(N)Cc2ccc(C(F)(F)F)cc2)cs1 (stereo not drawn) | 0.168% (inactive) |
| O=C(/C=C/[C@H]1O[C@@H](n2ccc(=O)[nH]c2=O)[C@H](O)[C@@H]1O)NCc1ccccn1 | 2% (inactive) |
| NC1=CC(=O)C(=O)c2cccnc21 | -50.3% (active) |
| O=C1c2ccccc2C(=O)N1CCCCCCN1C(=O)c2ccccc2C1=O | 1.45% (inactive) |
| Cc1cc(NC(=O)CSc2nnc(-c3ccco3)n2N)no1 | -9.01% (inactive) |
| COCc1c(N)c(C)nc(Cl)c1C#N | -79.4% (active) |
| COc1ccc(-c2cc3nc(NCCOc4ccccc4)ccn3n2)cc1 | 23.5% (inactive) |
| CCC1(C)Cc2c(sc3[nH]c(=S)n(Cc4ccccc4)c(=O)c23)CO1 (stereo not drawn) | -15.7% (inactive) |
| O=C(Cn1cnc2c(OCc3ccccc3)ncnc21)NCc1nc2ccccc2[nH]1 | -52.2% (active) |
| O=C(COC(=O)CCC(=O)c1cccs1)NCc1ccco1 | -63% (active) |
| Nc1nnc(SCC(=O)Nc2ccc3nc(SCC(=O)Nc4ccccc4)sc3c2)s1 | -22.9% (inactive) |
| CCOc1ccc(-n2c(O)c(/C=N/Nc3nc(C)cc(C)n3)c3ccccc3c2=O)cc1 | 3.69% (inactive) |
| COC(=O)[C@]12CCCCC=C1N(Cc1ccc3c(c1)OCO3)C(=O)[C@H](CC(=O)NCc1cccs1)C2 | 1.05% (inactive) |
| O=c1[nH]c2cccnc2n1-c1ccc([N+](=O)[O-])cc1 | 3.06% (inactive) |
| C[N+](C)(C)CCOP(=O)([O-])OC[C@H](O)CO | -87.3% (active) |
| COc1cccc(/C=N\NC(=O)C2=NNC(=O)C2C)c1O (stereo not drawn) | -72.8% (active) |
| Cc1ccc(C(C[N+](=O)[O-])c2c(C)cc3ccccn23)cc1 (stereo not drawn) | 3.11% (inactive) |
| O=C(/C=C/c1c(F)cccc1Cl)Nc1nn[nH]n1 | -56.7% (active) |

| Structure (SMILES) | max response |
| --- | --- |
| COc1ccccc1CNC(=O)c1cc(-c2cc(Cl)ccc2C)n[nH]1 | -0.482% (inactive) |
| C[C@H](CO)N1C[C@H](C)[C@H](CN(C)C(=O)c2ccncc2)OCc2ccccc2-c2c(n(C)c3ccccc23)C1=O | 0.39% (inactive) |
| CCc1nc2c(OCc3ccc(C(F)(F)F)cc3)cccn2c1N(C)C(=O)CC(C)C | 9.67% (inactive) |
| CCC(C)CN1C(=O)CSCC1(C)C(=O)NCc1ccccc1 (stereo not drawn) | -2.56% (inactive) |
| CC(C)(C)OC(=O)N1CCN(C(=O)c2[nH]c(C(F)(F)F)nc2-c2ccccc2)CC1 | 6.39% (inactive) |
| CC(=O)c1sc2nc(SCC(=O)N3CCCCC3)[nH]c(=O)c2c1C | -59.2% (active) |
| Cc1nnc(NC(=O)CCCOc2ccccc2)s1 | -10% (inactive) |
| O=C(Nc1ccccc1)c1ccccc1Br | 2.77% (inactive) |
| Cc1cccc(CNC(=O)c2sc(=O)n(Cc3ccccc3C)c2C)c1 | 0.532% (inactive) |
| COc1ccc(NC(=O)c2sc(=O)n(Cc3ccc(S(=O)(=O)N(C)C)cc3)c2C)cc1 | -4.44% (inactive) |
| CC(C)C[C@H]1CN([C@@H](Cc2ccccc2)CN2CCC[C@@H]2CN2C(=O)C(=O)NC[C@@H]2Cc2ccc(O)cc2)C(=O)C(=O)N1CCc1ccccc1 | -1.65% (inactive) |
| CCOC(=O)CSc1nccc(N(C)C)c1C#N | -3.71% (inactive) |
| O=C(Nc1ccc(F)cc1)C(CCc1ccccc1)N1CCN(CC(=O)N2CCCC2)CC1 (stereo not drawn) | -9.87% (inactive) |
| CC1=C(C(=O)N2CCOCC2)CC(CC(=O)NCCCN(C)C)C(=O)N1Cc1ccc(C(C)(C)C)cc1 (stereo not drawn) | 1.54% (inactive) |
| CCN1CCCC1CNC(=O)c1ccc2c(c1)NC(=O)/C(=C\c1ccccc1F)S2 (stereo not drawn) | -0.909% (inactive) |
| CCC(=C/c1sc2ccc3ccccc3c2[n+]1C)/C=C1\Sc2ccc3ccccc3c2N1C | -90.2% (active) |
| O=C1/C(=C\c2ccc([N+](=O)[O-])cc2)CS(=O)(=O)C/C1=C/c1ccc([N+](=O)[O-])cc1 | -83.1% (active) |
| N#Cc1ccc(/C=C2\CCn3c2nc2cc(C(=O)O)ccc2c3=O)cc1 | -10.5% (inactive) |
| CN1CCN(C(=O)c2ccc(NC(=O)c3ccc(Br)o3)cc2)CC1 | -0.458% (inactive) |
| Clc1cccc(Cc2c(-c3cccc(Cl)c3)nc3ccc(Cl)cn23)c1 | -3.6% (inactive) |
| COCCCN1C(=O)c2ccc(C(=O)Nc3ccc(OC)cc3OC)cc2C1=O | 2.76% (inactive) |
| CCc1nc2ccc(C(=O)Nc3cc(-c4ccccc4)ccc3OC)cn2c1N(CC)CC(=O)N(C)C | 1.18% (inactive) |

| Structure (SMILES) | max response |
| --- | --- |
| CCOC(=O)C1=CC[C@@H](c2ccccc2)N(S(=O)(=O)c2ccc(C)cc2)[C@H]1c1ccc(CC)cc1 | 6.84% (inactive) |
| NC(c1ccccc1)c1csc(NC(=O)Nc2cccc(C(F)(F)F)c2)n1 (stereo not drawn) | -16.7% (inactive) |
| CCCCC[C@@H]1C=C(C(=O)OCC)[C@H](c2ccccc2)N1S(=O)(=O)c1ccc(C)cc1 | 8.7% (inactive) |
| CCCOc1ccc(F)cc1-c1cc(C(=O)NCc2ccc(F)cc2)[nH]n1 | 3.63% (inactive) |
| Nc1nc(CSc2nnnn2-c2ccccc2)nc(Nc2ccccc2)n1 | 2.21% (inactive) |
| O=C1CC(c2ccccc2)=NN1c1ccc([N+](=O)[O-])cc1 | -52.7% (active) |
| N#C/C(=C(/O)COC(=O)COc1ccc(Cl)cc1)c1nc2ccccc2[nH]1 | -17% (inactive) |
| CC1=C(C(=O)OC(C)(C)C)C(c2ccc(Br)cc2)NC(=O)N1CCCC(=O)O (stereo not drawn) | -68.2% (active) |
| CC(C)(C)c1nnc2sc(SCC(O)=C(C#N)c3nc4ccccc4[nH]3)nn2c1=O | -56.5% (active) |
| CC(=O)N1c2ccc(S(=O)(=O)N(C)CC(=O)N(C)Cc3ccccc3)cc2CC1C (stereo not drawn) | -1.34% (inactive) |
| COc1ccc([C@H]2CC(=O)C[C@@H](CCn3cc(CC4CCCC4)nn3)O2)cc1 | 9.59% (inactive) |
| CC(Sc1nnnn1C)C(=O)NC(=O)NC1CCCCC1 (stereo not drawn) | -0.0816% (inactive) |
| CCCCc1c(-c2ccc(Br)cc2)ncn1CCc1ccccc1OC | 11.5% (inactive) |
| O=C(CCCCCN1C(=O)c2cccc3cccc(c23)C1=O)NCc1ccco1 | 0.75% (inactive) |
| N#C/C(=C(/O)COc1cccc2ccccc12)c1nc2ccccc2[nH]1 | -15.3% (inactive) |
| C[C@H]1Cn2cnc(C(=O)N[C@H](C)c3ccccc3)c2C(=O)N1 | -2.59% (inactive) |
| CC(C)CCNC(=O)c1[nH]c(C(F)(F)F)nc1-c1ccccc1 | -8.89% (inactive) |
| Cc1nn(CC(=O)N/N=C/c2ccc(F)cc2)c(C)c1[N+](=O)[O-] | -2.33% (inactive) |
| COc1ccc(NC(=O)CSc2nc3ccccc3c(=O)n2C)cc1 | 0.885% (inactive) |
| Cc1cc(N2C(=O)C(O)=C(C(=O)c3ccc(C)o3)C2c2ccc(OCc3ccccc3)cc2)no1 (stereo not drawn) | -59.9% (active) |
| CCCCN(C=O)c1c(CC)nc2c(OCCC3CCCCC3)cccn12 | -11.5% (inactive) |
| CC(=O)Nc1cccc(-c2ccnc3c2CC(C)(C(=O)NCc2ccccc2)O3)c1 (stereo not drawn) | 0.0166% (inactive) |

| Structure (SMILES) | max response |
| --- | --- |
| Cc1ccc(Cc2c(-c3ccccc3)nc3ccc(Cl)cn23)cc1 | 3.67% (inactive) |
| CC1Cc2[nH][nH]c(=O)c2C(C2CCCC2)O1 (stereo not drawn) | 0.644% (inactive) |
| CC(=O)Nc1cc(-c2ccccc2F)cn2c(-c3cccc(C(F)(F)F)c3)cnc12 | -3.13% (inactive) |
| CC1=C/C(=N\OS(=O)(=O)c2ccccc2)C=CC1=O | -78.8% (active) |
| CN(C)C(=O)N=NC(=O)N(C)C | -58.3% (active) |
| CCS(=O)(=O)C1=NSC2=NC(=O)/C(=C\c3cc(C)n(-c4cccc(OC)c4)c3C)C(=N)N21 | -20.4% (inactive) |
| COC(=O)c1sc2[nH]c(=S)n(N)c(=O)c2c1C | -60.5% (active) |
| CCCCCCN1CCN(C2CN(Cc3cn(Cc4ccc(F)cc4)nn3)S(=O)(=O)C2)CC1 (stereo not drawn) | 0.312% (inactive) |
| COc1cc(C=C(OC(C)=O)c2ccc3c(c2)OCO3)cc(OC)c1OC | 3.06% (inactive) |
| CCc1nc2c(OCCC3CCCCC3)cccn2c1N(C)C(=O)c1ccco1 | -1.87% (inactive) |
| O=C(NC1CCCCC1)C(c1cc2ccccc2o1)n1c(=O)c(-c2ccco2)nc2ccccc21 (stereo not drawn) | -75.5% (active) |
| NC(c1csc(NC(=O)Nc2cccc(C(F)(F)F)c2)n1)C1CCCCC1 (stereo not drawn) | 10.5% (inactive) |
| Cc1ccc(NC(=O)Cn2c(C)csc2=O)cc1 | 6.3% (inactive) |
| c1ccc(-c2cc(-c3nnc4sc(-c5ccccn5)nn34)[nH]n2)cc1 | -57.7% (active) |
| Cc1ccc(Cc2c(-c3ccc(Cl)cc3)nc3c4ccccc4ccn23)cc1 | 19.7% (inactive) |
| COCCN1C=C2C(=O)C(C)(OC(=O)C3CCCC3)C(=O)C=C2C=C1c1ccsc1 (stereo not drawn) | -2.59% (inactive) |
| Cc1ccsc1C(=O)N/N=C/c1ccc([N+](=O)[O-])cc1 | -10.5% (inactive) |
| COC(=O)c1c(C)c(C)nc(N)c1C#N | 1.33% (inactive) |
| Cc1ccccc1-c1nc(NC(C)C)nc2cc(-c3ccccc3)sc12 | 8.32% (inactive) |
| Cc1c(C(=O)N/N=C/c2ccccc2)[nH]c2c([N+](=O)[O-])cccc12 | -0.171% (inactive) |
| O=[N+]([O-])c1ccc(N2CCSCC2)cc1O | -3.3% (inactive) |
| CC(=O)c1cccc(-c2cnc3c(NC=O)cc(-c4ccccc4Oc4ccccc4)cn23)c1 | -13% (inactive) |
